# Screening results deposited in PubChem BioAssay by National Center for Advancing Translational Sciences (NCATS).
# Hits are enriched below; roughly 8.1% of the tested compounds scored in any of these assays.
# MCF10A rerep – A quantitative high throughput screen for small molecules that induce DNA re-replication in MCF 10a normal breast cells | MCF 10A DNA re-replication, Hoechst nuclear intensity, 48 h | Potency, µM (top dose mostly 46.1 µM), inactives show top-dose activity, positive = re-replication, actives largely listed as activators | actives 2.9% (n = 350,000) | AID 624296, 2012; note: % of control where 0% means no effect; nearly all actives have a fitted effect of over 50% in size
# KB-3-1 tox – qHTS assay for MDR1-selective chemotherapeutics: Primary screen using the parental adenocarcinoma cell KB-3-1; Potency, µM (titrated, usually from 46.1 µM), hits mostly cytotoxic; AID 1347075, 2019; KB-3-1 viability, CellTiter-Glo ATP luminescence, 72 h; actives 1.4% (n = 400,000); note: % is set by controls: 0 for no effect and ±100 for the full control effect; nearly all actives have a fitted effect of over 60% in size
#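 72 h, 37 °C compound treatment of KB-3-1 parental cells; CellTiter-Glo added, 10 min, luminescence read. Data corrected against DMSO-only plates and normalized before curve fitting.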
# SW480 rereplic – A quantitative high throughput screen for small molecules that induce DNA re-replication in SW480 colon adenocarcinoma cells; SW480 DNA re-replication, Hoechst DNA content imaging, 48 h; Potency, µM (highest dose often 46.1 µM), without a hit: top-dose re-replication activation, actives largely listed as activators; actives 1.8% (n = 340,000); note: % of control where 0% means no effect; nearly all actives have a fitted effect of over 55% in size
#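 Hoechst fluorescence of nuclei (405 nm excitation, 500-530 nm emission) measured by plate-scanning imager after 48 hr compound exposure at 37 C; re-replication scored as increased number of nuclei with elevated intensity.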
# KB-V1 MDR tox – qHTS assay for MDR1-selective chemotherapeutics: Primary screen using the drug-selected MDR subline cells KB-V1 | KB-V1 MDR cells viability, CellTiter-Glo, 72 h | Potency, µM (series often up to 46.1 µM), usual class: cytotoxic | actives 3.4% (n = 400,000); note: % is set by controls: 0 for no effect and ±100 for the full control effect; nearly all actives have a fitted effect of over 60% in size
#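 Potencies derive from concentration-effect curves fitted to normalized luminescence (CellTiter-Glo) of KB-V1 cells treated for 72 h at 37 degrees C in phenol-red-free DMEM containing 10% FBS.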
# ELG1 DNA repair – qHTS screen for small molecules that inhibit ELG1-dependent DNA repair in human embryonic kidney (HEK293T) cells expressing luciferase-tagged ELG1; Potency, µM (doses to about 46.1 µM), for the others: at the highest dose activity change, negative = inhibition, actives largely listed as inhibitors; actives 2.3% (n = 330,000); HEK293T ELG1-luciferase reporter, luminescence, 16 h; DNA damage induced by 5-fluorouridine; AID 504467, 2011; note: % is set by controls: 0 for no effect and ±100 for the full control effect; nearly all actives have a fitted effect of over 55% in size
#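 Step one: seed 2,000 cells per well. Step two: pin-transfer compound or DMSO alongside 5-fluorouridine. Step three: incubate 16 hr, 37 °C, 5% CO2. Step four: add ONE-Glo, wait 30 min, read luminescence.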
# Starred values were filed as active, the others as inactive; i = inactive; ? = inconclusive; / = no result shown; [ ] = remark or other dose. Calls come from the whole dose curve; as a rule, active = well fitted curve in the direction sought with a large enough effect; inconclusive = small, poorly fitted or top-dose-only effect, or another doubt; inactive = no such curve, though single readings can be large; an effect the other way counts as inactive or inconclusive. Potency is the fitted concentration of half-maximal effect.
SMILES,MCF10A rerep,KB-3-1 tox,SW480 rereplic,KB-V1 MDR tox,ELG1 DNA repair
COc1ccc(-c2nn(-c3ccccc3)cc2/C=C/C(=O)OCC(=O)Nc2ccccc2C#N)cc1,14.6µM*,?,1.3%,?,5.8%
COc1ccccc1NS(=O)(=O)c1ccc(NC(=O)Cc2cccs2)cc1,6.7%,i,-12.0%,20.6µM*,-6.8%
CCc1nc(-c2cc3ccc(C)cc3[nH]c2=O)no1,4.5%,i,-5.9%,i,?
CC(C)c1cc(NCC2CCCO2)n2c(nc3ccccc32)c1C#N (configuration not stated),?,i,?,?,16.4µM*
Cc1ccc(-c2nc(NC(=O)c3nn(C)cc3[N+](=O)[O-])sc2C)cc1,?,4.61µM*,1.4%,?,16.4µM*
Cc1ccc(C)c(S(=O)(=O)N2CCN(C(=O)Cc3ccc(S(=O)(=O)N4CCOCC4)s3)CC2)c1,1.8%,i,0.3%,?,?
COC(=O)c1[nH]c2cc(OC)c(OC)cc2c1NC(=O)CN1CCN(Cc2ccccc2)CC1,/,/,/,/,1.58µM*
CCc1nc2c(OCc3cc(Cl)cc(Cl)c3)cccn2c1N(C)C(=O)CC(C)C,/,i,/,i,/
CCOc1cc(C)c(Cl)cc1S(=O)(=O)NCc1ccc2c(c1)OCO2,?,?,?,13µM*,-22.3%
COc1ccc(S(=O)(=O)N2CCCC2)cc1C(=O)O,-2.5%,i,6.6%,i,-0.7%
Brc1ccc(CSc2nnc(-c3cnccn3)n2Cc2ccco2)cc1,?,?,8.5%,9.2µM*,-12.6%
COc1ccc(NC(=O)c2nnn(-c3ccc(C(C)C)cc3)c2C)c(OC)c1,/,i,/,i,/
COc1ccc(C2=NN(C(=O)CSc3nc4ccccc4s3)C(c3ccc(F)cc3)C2)cc1 (configuration not stated),2.6%,?,6.3%,11.6µM*,-3.6%
O=C(NCCCN=C1NS(=O)(=O)c2ccccc21)c1ccc(S(=O)(=O)N2CCCCC2)cc1,23.1µM*,20.6µM*,?,i,0.0%
CCOC(=O)c1noc2nc(C)n(CC(=O)Nc3cc(Cl)ccc3OC)c(=O)c12,/,i,/,i,/
COc1ccc(-c2cc(C)no2)cc1S(=O)(=O)NCCCN1CCCCCC1,26.5%,i,?,i,11.9%
COC(=O)/C=c1\sc2ncnn2c1=O,11.2µM*,i,-11.2%[9.22 µM],i,12.4%
O=C(CSc1nnc(COc2cccc3cccnc23)o1)N1CCCC1,0.5%,i,0.8%,?,11.2%
COc1ccc(S(=O)(=O)Nc2cc(OC)c(NC(=O)c3ccco3)cc2OC)cc1,0.8%,i,8.4%,i,?
O=C(CN1CCN(c2ccc(F)cc2)CC1)N1CCC(Cc2ccccc2)CC1,8.2µM*,i,8.2µM*,?,-13.0%
O=C(c1ccccc1)c1cc([N+](=O)[O-])ccc1N1CCOCC1,?,1.16µM*,?,1.16µM*,?
COc1ccc(NC(=O)NNC(=O)c2cc(C3CC3)nc3ccccc23)c(OC)c1,-6.8%,i,0.1%,i,13µM*
CCc1cccc(NC(c2nnc(-c3ccccc3)o2)c2ccc(F)cc2Cl)c1 (configuration not stated),/,i,/,i,/
COc1cccc(/C=N/Nc2snc(SC)c2C#N)c1O,5.8%,13µM*,5.1%,16.4µM*,?
CCOc1ccc(NC(=S)c2ccncc2)cc1,-73.9%,23.1µM*,-123.7%,20.6µM*,23.0%
SMILES,MCF10A rerep,KB-3-1 tox,SW480 rereplic,KB-V1 MDR tox,ELG1 DNA repair
COc1cc(CC(=O)N2CCN(S(=O)(=O)c3ccc(C)cc3)CC2)cc(OC)c1OC,7.5%,i,-1.0%,i,-18.9%
Cc1ccc(C(=O)NC(=S)N2CCN(c3ccccc3F)CC2)cc1,2.1%,?,23.1µM*,i,-0.2%
COc1ccc(S(=O)(=O)N2CCCCCC2)cc1C(=O)N(C)CC(=O)Nc1ccc(Cl)c(Cl)c1,-12.6%,i,-23.6%,i,-23.6%
CCOC(=O)c1cccc(NC(=O)c2cc3c(-c4cccc(OC)c4)nn(C)c3s2)c1,/,i,/,?,/
CC(C(=O)NCc1ccccc1Cl)n1ccc2cc(S(=O)(=O)N3CCCCC3)ccc21 (configuration not stated),/,i,/,i,/
Cc1cc(C)n(-c2nc(NCC3CCCO3)c3c4c(sc3n2)COC(C)(C)C4)n1 (configuration not stated),?,16.4µM*,16.8%,?,18.4µM*
COc1ccc(-n2cnnc2SCC(=O)c2cc(C)n(Cc3cccs3)c2C)cc1,?,i,-4.5%,i,-7.0%
CCNc1c(NC(=O)c2ccccc2OCC)c(=O)oc2ccccc12,/,i,/,i,/
CC(C)N1CCCC(C)(C(=O)Nc2cccc(Oc3ccccc3)c2)C1 (configuration not stated),/,?,/,i,/
COc1cccc(C(C)(O)c2nc(-c3ccc(C)c(C)c3)cs2)c1 (configuration not stated),/,i,/,i,/
Cc1c(C(=O)Nc2nc(-c3ccccn3)cs2)oc2ccccc12,23.1µM*,?,17.1%,i,5.3%
O=C(N/N=C/c1ccsc1)c1cc2ccccc2o1,-13.3%,i,1.4%,i,17.7%
Cc1ccc(C(=O)N(C)CC(=O)Nc2ccc(Cl)c(C(F)(F)F)c2)cc1S(=O)(=O)N1CCCCC1,20.6µM*,?,?,?,?
CCOC(=O)c1c(C)n(-c2ccccc2)c2ccc(OC(=O)c3ccccc3Cl)cc12,/,i,/,i,/
CC(C)C1C(=O)N(Cc2cn(CCC3OCCO3)nn2)CCS(=O)(=O)N1Cc1ccc(-c2ccc(Cl)cc2)cc1 (configuration not stated),/,?,/,16.4µM*,/
O=C(Nc1ccc(F)cc1)C(c1cccc(F)c1)N1CCN(Cc2c(F)cccc2Cl)CC1 (configuration not stated),/,i,/,i,/
O=c1[nH]c2ccc(NCc3ccccc3OCc3ccc(Cl)cc3)cc2[nH]1,7.1%,?,?,i,8.2µM*
